Assay results published in PubChem BioAssay AID1259422 (The Scripps Research Institute Molecular Screening Center, 2018).
Screen size: about 640,000 compounds; about 9,300 (1.5%) were called active. Cut-off read from the data, not from the text of the source: active = inhibition above about 32%; inactive = the rest. Only a selection was taken, and actives are over-represented in it overall.

Experiment: TEAD-YAP interaction inhibition, primary screen, TEAD-YAP interaction inhibitor project, luminescence, HEK-TIYL cells (AID 1259422);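 note: 0% = median of test compound wells and 100% = reference inhibitor wells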
Conditions: TEAD-Gal4/YAP UAS-luciferase luminescence, at 9.12 µM, active compounds read high

SMILES	inhibition
CCC/C=N/NC(=O)c1ccc(C)cc1C	-15.2% (inactive)
c1ccc2c(N3CCCCCC3)nc(CN3CCCCC3)nc2c1	3.64% (inactive)
FC(F)(F)c1cccc(-c2ccc(/C=N/Nc3nn[nH]n3)o2)c1	4.88% (inactive)
COc1cc(C#N)cc(Cl)c1OC(C)=O	3.38% (inactive)
CC(=O)c1ccc(NC(=O)CN2C(=O)C3C4CCC(C4)C3C2=O)cc1 (stereo not given)	-12% (inactive)
Cc1cccc(NC(=O)CC(C)(C)C)n1	-13.5% (inactive)
CCOC1=C/C(=C/c2c(N)n3nc(C(C)C)sc3nc2=O)C=CC1=O	9.9% (inactive)
Nc1nc(Cn2c(-c3nonc3N)nc3ccccc32)nc(N2CCCCC2)n1	5.35% (inactive)
CCC(=O)C1=C(c2ccc(Cl)cc2)N(C(=O)CC)n2cnnc2S1	15.1% (inactive)
Cc1ccc(C2SCC(=O)N2c2ccc(C)cc2)cc1 (stereo not given)	35.1% (active)
COc1ccc(/C=C/C(=O)NCCOc2ccc(Cl)cc2)cc1OC	-6.87% (inactive)
CCOC(=O)CSC1=C(C#N)C(c2ccccc2)CC(=O)N1 (stereo not given)	53.9% (active)
O=C(COc1cc(Cl)ccc1Cl)NCc1ccco1	-2.94% (inactive)
O=C1c2ccccc2C(=O)N1c1cccc(Br)c1	-1.81% (inactive)
COc1ccc(C(=O)Nc2c3c(nn2-c2ccc(F)cc2)CS(=O)C3)c(OC)c1 (stereo not given)	0.99% (inactive)
CCN(CC(=O)Nc1ccccc1OC)Cc1nc2scc(-c3ccccc3)c2c(=O)[nH]1	-1.6% (inactive)
Cc1cccc(N2CCN(C(=O)c3cccc(C#N)c3)CC2C)c1 (stereo not given)	41.6% (active)
Cc1cc(C)n(-c2nc(Nc3ccc(OC(F)(F)F)cc3)nc(-n3nc(C)cc3C)n2)n1	-10.5% (inactive)
COc1ccc(NC(=O)Cc2coc3ccc(C)cc23)cc1	-3.85% (inactive)
N#Cc1ccsc1NC(=O)COC(=O)CC12CC3CC(CC(C3)C1)C2	-33.5% (inactive)
COc1cc(Nc2nc(NCc3nc4ccccc4[nH]3)c3ncn(C(C)C)c3n2)cc(OC)c1OC	47.9% (active)
Cc1cc(C(=O)N(Cc2ccccc2)C(C)C2CC2)c(Cl)cc1Cl (stereo not given)	-10.9% (inactive)
CC(=O)Oc1cccc(C(=O)Nc2ccc(C)c(C)c2)c1	62.5% (active)

SMILES	inhibition
Cc1ccc(S(=O)(=O)CCc2nnc(NC(=O)c3ccc([N+](=O)[O-])cc3)s2)cc1	-5.17% (inactive)
COc1ccc2ncc(S(=O)(=O)c3ccc(C)cc3)c(N3CCOCC3)c2c1	-1.64% (inactive)
Cc1cc(C(=O)NC(C)c2ccccc2)c2ccccc2n1 (stereo not given)	5.1% (inactive)
CCCC(=O)Nc1ccccc1NC(=O)Cc1ccccc1	-1.49% (inactive)
O=C(NCCc1ccc(O)cc1)c1csc(Nc2ccc(N3CCOCC3)cc2)n1	39.4% (active)
O=C(Nc1ccc(Oc2ccccc2)cc1)c1ccc(F)c(S(=O)(=O)N2CCc3ccccc3C2)c1	-0.62% (inactive)
CCCCn1c(N)c(N2CCOCC2)c(=O)[nH]c1=O	2.71% (inactive)
CCn1c(SCC(=O)Nc2nc3ccc(OC)cc3s2)nc2cccnc21	3.19% (inactive)
CC1=CN2C(=O)NC(C(F)(F)F)(C(F)(F)F)N=C2S1	-16.6% (inactive)
Cn1c(Nc2nc(NCCN3CCOCC3)c3ncn(-c4ccccc4)c3n2)nc2ccccc21	25.9% (inactive)
CC(C)C(=O)Nc1ccc(-c2nc3ccccc3o2)cc1	44.5% (active)
CCOC(=O)c1cc([N+](=O)[O-])sc1NC(=O)c1cc(Cl)sc1Cl	1.62% (inactive)
Cc1ccc2oc(=O)c3cnn(CC(=O)N4CCN(c5cccc(Cl)c5)CC4)c3c2c1	0.74% (inactive)
Oc1ccc(/C=N/Nc2nn[nH]n2)c(O)c1	-11.8% (inactive)
COc1ccc(N2CCN(C(CNC(=O)c3cccs3)c3ccc4c(c3)OCO4)CC2)cc1 (stereo not given)	-22.3% (inactive)
CCCn1c(=O)[nH]c2c(C(N)=O)nc(-c3cn(C)nc3C)nc21	-23% (inactive)
CC1CN(Cc2cccc3ncccc23)Cc2ccccc2O1 (stereo not given)	-3.29% (inactive)
CCOc1ccc(NC(=O)c2ccc(F)c(S(=O)(=O)NCCc3ccccc3)c2)cc1	20.5% (inactive)
Cc1cccc(NC(=O)/C=C/c2ccc(F)cc2)c1	34.1% (active)
CC(NS(=O)(=O)c1cc(Cl)ccc1Cl)C(=O)Nc1ccc2c(c1)OCCO2 (stereo not given)	-9.66% (inactive)
CCOC(=O)C1=C(C)NC2=C(C(=O)CC(C)(C)C2)C1c1cccs1 (stereo not given)	7.66% (inactive)
O=C(CSc1nc2ccccc2s1)Nc1ccc(O)c(C(=O)O)c1	-2.73% (inactive)
CNC(=O)c1ccccc1Nc1cc(NC(=O)Cc2ccc([N+](=O)[O-])cc2)ncc1C(F)(F)F	78.8% (active)

SMILES	inhibition
CC1CCN(C(=O)c2c[nH]c3ccc(S(=O)(=O)N(C)c4ccc(C(C)C)cc4)cc3c2=O)CC1	-1.81% (inactive)
COc1ccc(-n2cc(C(=O)N3CCN(c4cccc(Cl)c4)CC3)c3ccccc3c2=O)cc1	0.04% (inactive)
CC(=O)Nc1ccc(NC(=O)c2sc3nc4c(cc3c2N)CCCCCC4)cc1	-8.57% (inactive)
O=C(Nc1cccc(NC(=O)c2ccc(-c3ccccc3[N+](=O)[O-])o2)c1)c1ccco1	-5.61% (inactive)
Cc1cc(N2CCCCC2)nc(NCCNC(=O)C2CCCO2)n1 (stereo not given)	42.3% (active)
COc1ccc(-c2nc3c(C#N)c(CC#N)nn3cc2C)cc1F	7.27% (inactive)
O=C(Nc1ccc([N+](=O)[O-])cc1Cl)c1ccccc1Br	12.3% (inactive)
Fc1cnc(Nc2ccc(Cn3ccnc3)cc2)nc1-c1cccc(N2CCOCC2)c1	84.8% (active)
O=C(NCCc1ccccc1)c1cc(Sc2ccccc2Cl)nc2ccccc12	-11.2% (inactive)
Clc1ccc(CN2CCN(/N=C/c3c(Cl)nc4ccccn34)CC2)cc1	35.3% (active)
CCc1cc(=O)[nH]c(NC2CCN(S(=O)(=O)c3ccccc3)CC2)n1	4.67% (inactive)
CC(=O)C(C)(C)OC(=O)Nc1nccs1	4.65% (inactive)
NC(=O)c1c(NC(=O)Cc2ccccc2)sc2c1CCCCC2	-7.09% (inactive)
COc1ccccc1-c1cc2nc(C)c(CCC(=O)Nc3ccccc3C(N)=O)c(C)n2n1	12.4% (inactive)
COc1ccccc1N1CCN(c2c(-c3ccc(Cl)cc3)c(=O)c2=O)CC1	70.2% (active)
O=c1cc(Nc2ccc(Br)cc2)c2ccccc2o1	0.69% (inactive)
Oc1ccc2ncccc2c1C(Nc1ccccn1)c1ccccc1 (stereo not given)	6.96% (inactive)
CCOc1cc(Br)c([N+](=O)[O-])cc1OCC	-4.81% (inactive)
COc1ccc(/C=C2N=C(/C=C/c3ccc(Cl)cc3Cl)OC\2=O)cc1OC(C)=O	-1.28% (inactive)
Brc1ccc2nc(-c3cccs3)cn2c1	37.5% (active)
Cc1cc(C)nc(NC(N)=NCCC(C)C)n1	6.21% (inactive)
CC(=O)Nc1nc2cc([N+](=O)[O-])c(C)cc2s1	-21.7% (inactive)
COc1ccc(Nc2ncc(-c3cccc(NC(C)=O)c3)n3ccnc23)cc1	-67.3% (inactive)

SMILES	inhibition
CCN1CCN(C2=C(Cl)C(=O)N(c3cccc(C(=O)OC)c3)C2=O)CC1	23.4% (inactive)
C=CCN1C(=O)S/C(=C/c2ccccc2F)C1=O	-54.7% (inactive)
Cc1ccc(Nc2nc(-c3ccc(Cl)cc3)cs2)cc1	-86.7% (inactive)
CC(C)N(C)C1CCN(S(=O)(=O)c2cccc([N+](=O)[O-])c2)CC1	-1.4% (inactive)
c1cncc(Nc2nccc(Nc3ccc(N4CCOCC4)cc3)n2)c1	2.14% (inactive)
COc1ccc(OCC(=O)Nc2nc3ccc(C)cc3s2)cc1	-5.48% (inactive)
COc1ccc(C(=O)/C=C/Nc2cccc(C(C)O)c2)cc1 (stereo not given)	-59.6% (inactive)
CC(C#N)OC(=O)c1ccc(N2CC(O)=C(c3nc4ccccc4s3)C2=N)cc1 (stereo not given)	5.73% (inactive)
O=C(NC(=O)c1cccc(F)c1)OC1CCS(=O)(=O)C1 (stereo not given)	-5.15% (inactive)
COc1ccc(-c2coc3cc(OCCN4CCOCC4)ccc3c2=O)cc1OC	33% (active)
Cc1cccc(C(=O)OCC(=O)NC2CCCCC2C)c1O (stereo not given)	7.9% (inactive)
c1cc(N2CCOCC2)n2ncc(-c3ccc4[nH]ccc4c3)c2n1	96.6% (active)
CCc1c(C(=O)N2CCN(c3cccc(Cl)c3)CC2)[nH]c(C)c1C(C)=O	52.2% (active)
COCCNC(=O)/C=C/c1ccc(Br)cc1	-24.8% (inactive)
Cc1c(SC(F)(F)C(F)C(F)(F)F)c(=O)n(-c2ccccc2)n1C (stereo not given)	18.8% (inactive)
C=CCn1c(=S)[nH]c2sc3c(c2c1=O)CCCCC3	8.8% (inactive)
CCOC(=O)Cn1c(=O)c2c(nc3n2CC(C)CN3c2ccccc2C)n(C)c1=O (stereo not given)	2.64% (inactive)
[O-][n+]1onc2c1CCc1[nH]c(-c3ccccc3)nc1-2	41.9% (active)
CCOc1ccc(C2C(C#N)=C(N)N(c3ccc(F)cc3)C3=C2C(=O)CCC3)cc1 (stereo not given)	-0.96% (inactive)
COc1ccccc1N1CCN(Cc2cc(=O)c(OCc3ccc(Cl)cc3)co2)CC1	6.69% (inactive)
COc1ccc(CCn2c(SCC(=O)Nc3ccc(C)c(C)c3)nc3ccccc3c2=O)cc1OC	8.03% (inactive)
